TRHR ag: TRH receptor (human) agonism. P34981. TRHR cells, calcium flux fluo-8, FDSS agonist mode. activation, % at 2 µM. 360,000 tested, 0.18% active. AID 493084; further: 0% is about no effect
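TRHR-expressing cells, plated overnight in medium with 10% serum, were loaded with fluo-8 calcium dye at room temperature. After a 10 s baseline, library compound was pin-added and calcium release was recorded kinetically (ex 480/em 530) as agonist response.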
D1 agonist: human D1 receptor agonism; activation, % at 2 µM; HEK293 T-REx D1 cells, calcium flux, agonist mode; 360,000 tested, 1% active; P21728; further: 0% is about no effect
Target sequence (P21728 whole entry, looked up): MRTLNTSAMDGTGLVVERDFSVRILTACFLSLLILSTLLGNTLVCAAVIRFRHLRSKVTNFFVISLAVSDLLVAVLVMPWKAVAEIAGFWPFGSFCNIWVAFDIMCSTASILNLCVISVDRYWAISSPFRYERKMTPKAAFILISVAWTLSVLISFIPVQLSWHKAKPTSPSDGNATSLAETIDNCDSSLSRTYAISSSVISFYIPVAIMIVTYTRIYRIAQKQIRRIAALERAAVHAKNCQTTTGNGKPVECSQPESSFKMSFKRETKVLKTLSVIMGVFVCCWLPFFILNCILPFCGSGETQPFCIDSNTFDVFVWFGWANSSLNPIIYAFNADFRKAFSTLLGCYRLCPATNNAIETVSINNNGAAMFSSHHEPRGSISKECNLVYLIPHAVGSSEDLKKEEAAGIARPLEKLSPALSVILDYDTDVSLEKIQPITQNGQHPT
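Inducible HEK293 T-REx D1 cells, force-coupled to calcium signalling, were plated at 4000 cells/well with tetracycline and held overnight at 30 C. After no-wash calcium dye loading, compound-evoked calcium rise over 180 s flagged agonists.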
D1 antag: antagonists of human D1 dopamine receptor. P21728. HEK293 TREx D1 cells, calcium flux, dopamine EC80; hits give low values. activity change, negative = inhibition, % at 10 µM. 360,000 tested, 3.2% active; in the data active means activity change below about -30%; further: on the % scale 0 is the no-effect control and ±100 the full control effect
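Inducible Hek293 Trex D1 cells (tetracycline, overnight, 30 C). Calcium dye 30–90 min RT. Antagonist mode: EC80 dopamine added after 180 s compound read.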
GRP78 ERSR act: induces the endoplasmic reticulum stress response in human glioma cells; Potency, µM, without a hit: top-dose activation, actives largely listed as activators; U87-MG GRP78 promoter luciferase reporter, 16 h; 420,000 tested, 0.02% active; active means well fitted activation curve with a large enough effect; inconclusive means small, poorly fitted or top-dose-only effect; inactive means no such curve, though single readings can be large or run the other way; further: potency means the concentration at half of the fitted maximal effect; series mostly up to about 76 µM; % of control where 0% means no effect; nearly all actives have a fitted effect of over 35% in size
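ERSR induction read as luciferase luminescence (Bright-Glo, 10 min at room temperature) in stably transfected human U87-MG glioma cells exposed to compounds for 16 h, using GRP78 as sensor.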
TRHR PAM: allosteric enhancers of human TRH receptor | 360,000 tested, 0.66% active | TRHR cells, fluo-8 calcium fluorescence, EC20 TRH enhancement | P34981 | enhancement, % at 2 µM | AID 493056; in the data active means enhancement above about 30%; further: 0% is about no effect
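TRHR-expressing cells loaded with fluo-8 calcium dye were read kinetically (ex 480/em 530) during compound addition, then stimulated with an EC20 of TRH (10 nM final). Enhancement of the Gq-mediated intracellular calcium response was scored.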
D1 PAM: human D1 dopamine receptor positive modulation; P21728; HEK293 TREx D1 cells, calcium flux, dopamine EC20 potentiation; potentiation, % at 10 µM; 360,000 tested, 0.036% active; in the data active means potentiation above about 30%; further: 0% is about no effect
Active calls of the source: *; ? = inconclusive; / = not tested or not shown; ! = not active in a repeat. An excerpt weighted towards active compounds, which were near 4% of everything screened. Unless noted, no stated cut-off is given here; in the data, active means activation above about 30%; inactive means the rest.

SMILES | TRHR ag | D1 agonist | D1 antag | GRP78 ERSR act | TRHR PAM | D1 PAM
CCO[C@H]1OC(C(=O)NCc2ccccc2)=C[C@@H](C2CC2)[C@@H]1CCCO | -0.7 | -3.6 | -43.6* | -2.2% | 2.4 | -3.9
Cc1noc(C)c1S(=O)(=O)N1CCN(c2ccccc2)CC1 | -0.4 | -0.3 | -63.1* | -5.9% | 13.3 | /
Cc1cccc(N2C(=O)CC(N3CCN(Cc4ccc5c(c4)OCO5)CC3)C2=O)c1 (configuration not stated) | -0.5 | 1.9 | 3.8 | -2.9% | -6.4 | 0.2
Cc1sc(NC(=O)c2ccc(Br)s2)c(C(N)=O)c1C | -0.1 | -2.9 | 18.9 | 6.6% | 3.5 | 31.1*
CCCN1CCC(NCc2cn(C)nc2-c2ccc(Oc3ccccc3)cc2)CC1 | 2.3 | 30.3* | -10.1 | -3.0% | 5.1 | -1.4
CC(=O)c1ccc(OCC(O)CN2CCN(c3ccccn3)CC2)cc1 (configuration not stated) | 0.0 | 2.4 | -59.6* | -4.0% | 2.4 | -5.8
CCn1c(=O)n(CC)c2cc(N3CCCC3)c(NC(=O)Nc3cc(C)cc(C)c3)cc21 | 1.3 | 40.2* | -6.2 | -4.5% | 0.2 | -0.1
CCCOC(=O)c1ccc(NC(=O)c2cc(=O)[nH]c3ccccc23)cc1 | 0.8 | 4.6 | -33.0* | 12.0% | 5.2 | -2.4
Cc1csc(SCC(=O)Nc2sc3c(c2C#N)CCC3)n1 | -0.3 | 0.9 | -30.8* | -2.2% | -7.6 | -4.0
COc1ccc(CN(C)C(=O)c2ccc(Cl)c(S(=O)(=O)NCc3cccnc3)c2)cc1F | -0.3 | 0.6 | -46.5* | -4.0% | -2.0 | -4.3
C/C(=N\NC(=S)NCCc1ccccc1)c1ccc(O)cc1O | 0.2 | 19.6 | -39.1* | 4.2% | -3.2 | /
O=C(Nc1cccc(C(F)(F)F)c1)n1cc(-c2ccccn2)c(N2CCOCC2)n1 | -0.7 | 23.9 | -46.8* | -2.3% | 4.8 | -7.0
O=c1cc(CN2CCN(C/C=C/c3ccccc3)CC2)c2cc(O)ccc2o1 | 0.9 | 11.3 | -32.5* | -8.6% | 2.5 | 3.0
O=C(N/N=C/c1c[nH]c2ccccc12)c1sc2ccccc2c1Cl | 1.2 | -0.3 | -74.8* | 0.1% | 0.0 | -10.1
COc1ccc(C(=O)n2nc(C)cc2C)cc1Br | 0.0 | -2.0 | -2.7 | -1.2% | -3.4 | 3.9
CN1CCN(c2ccc(NC(=O)c3ccc(-c4ccccc4F)o3)cc2)CC1 | 0.6 | 5.4 | -96.3* | -4.6% | 9.0 | -18.9
OCC1(Cc2ccccc2)CCN(Cc2cnc(-c3ccc(Cl)cc3)nc2)CC1 | 0.6 | 7.7 | 6.8 | 10.4% | -2.5 | -5.8
COc1cccc(/C=N/NC(=O)c2[nH]c(C)c(C(=O)N/N=C/c3cccc(OC)c3)c2C)c1 | 1.1 | 1.9 | -40.5* | -2.4% | -1.2 | -12.9
COc1cc(OC)c2c(-c3ccccc3)cc(=O)oc2c1C(CC(=O)N1CCOCC1)c1ccc(N(C)C)cc1 (configuration not stated) | -0.5 | 1.2 | -7.9 | -4.8% | -2.8 | -9.2
COc1ccc(NC(=O)Nc2ccc([N+](=O)[O-])cc2)cn1 | 4.3 | 35.0* | -51.8* | 0.5% | 3.2 | -4.2
COc1ccc(N(CC(=O)Nc2cccc(OC)c2)S(=O)(=O)c2c(C)nn(C)c2C)cc1 | 0.2 | 2.0 | 0.4 | -3.0% | 5.9 | 3.2
CC1=CS(=O)(=O)CC1Sc1ncn[nH]1 (configuration not stated) | 0.4 | -0.1 | -4.7 | -2.8% | 1.9 | -1.4
O=C(N/N=C\c1c(O)ccc2ccccc12)c1ccc(Cn2cccn2)o1 | 10.2 | 28.7 | -30.2* | -3.5% | 1.4 | -2.7
Cc1cnc(C(=O)Nc2ccc(F)cc2)cn1 | 0.3 | 2.5 | -0.6 | -0.3% | 2.3 | -2.7
Cc1cc(C)cc(NC(=O)c2cc(S(=O)(=O)N3CCc4ccccc43)cn2C)c1 | 0.3 | 0.8 | -0.4 | -5.8% | -4.1 | -1.4
SMILES | TRHR ag | D1 agonist | D1 antag | GRP78 ERSR act | TRHR PAM | D1 PAM
CC1=C(C(=O)Nc2ccccc2C)C(c2cccnc2)n2nc(SCc3ccccc3)nc2N1 (configuration not stated) | -0.1 | 3.3 | -37.7* | -3.3% | 5.0 | -5.0
CC1(C)Cc2cccc(OCC(=O)NCc3ccccc3F)c2O1 | 0.2 | 2.5 | -35.4* | -4.2% | -0.9 | 0.1
O=C(CN1CCN(Cc2ccccc2F)C1=O)NC1CCCC1 | -0.4 | 10.9 | -30.1* | 3.5% | -0.9 | -2.1
COc1ccc2c(c1)CCc1c(C(=O)Nc3c(C)nn(Cc4ccccc4Cl)c3C)noc1-2 | -0.9 | 17.8 | -40.1* | -2.7% | 4.5 | -1.9
COc1cc(C)c(C(=O)Oc2cc(C)c(C(=O)O)c(O)c2C)c(OC)c1C | 0.0 | -1.6 | -66.4* | ? | 4.3 | -5.5
COC(=O)c1cccc(NC(=O)Nc2ccc(Cl)cc2Cl)c1 | 1.8 | 15.8 | -42.9* | -6.8% | 0.7 | -2.9
CN(C)C(=O)CSc1nc2ccccc2n1Cc1ccccc1 | -1.0 | 2.9 | -14.6 | -3.3% | 14.7 | -2.5
O=C(O)[C@H]1CCCC[C@H]1C(=O)Nc1ccc(Nc2ccccc2)cc1 | 0.0 | 1.6 | -11.6 | 15.9% | -0.1 | -3.1
COc1ccc(N(CC(=O)N2CCC(C)CC2)S(=O)(=O)c2c(C)nn(C)c2C)cc1 | -0.2 | 0.7 | 14.4 | -1.7% | 0.9 | 1.7
Cc1ccc(C)c(Nc2nnc(-c3ccc(C)c(S(=O)(=O)NCC4CCCO4)c3)c3ccccc23)c1 (configuration not stated) | -0.1 | 2.1 | -38.6* | -2.2% | 1.2 | 0.1
O=C(Nc1ccc2ncccc2c1)c1cccc(Br)c1 | -0.2 | -2.4 | 5.9 | 1.1% | 1.4 | 3.6
COc1cc(Cl)c(C)cc1Nc1nc2ccccc2nc1NS(=O)(=O)c1ccccc1 | -1.4 | 12.9 | 11.8 | 6.1% | 12.9 | -2.0
Brc1ccc(-c2nn3c(Cc4ccccc4)nnc3s2)o1 | 0.2 | 1.5 | 0.1 | 0.2% | 3.3 | -1.1
C/C(=N\Nc1nc2ccccc2[nH]1)c1ccc(C)o1 | -0.4 | 3.0 | -51.8* | 2.1% | 2.5 | -8.6
O=Nc1c(-c2c(O)[nH]c3cc(Br)ccc23)[nH]c2ccccc12 | 4.3 | 8.8 | -56.7* | ? | -9.4 | -9.1
COc1cc(C(CC(=O)Nc2cc(C)ccn2)N2Cc3ccccc3C2=O)cc(OC)c1OC (configuration not stated) | -0.3 | -0.2 | -2.7 | -3.4% | -1.2 | -6.3
CC(C)(S)C(=O)N[C@H](CS)C(=O)O | / | / | / | -1.2% | / | /
O=C(CSc1nnnn1-c1cccc2c1CCCC2)NC1CCCC1 | -0.9 | 6.8 | -27.4 | -3.5% | -1.8 | -2.4
COc1cc(OC)cc(C(=O)NC(C(=O)NNC(=O)c2ccc(C)cc2)C(C)C)c1 (configuration not stated) | -0.8 | 1.4 | 14.8 | 3.6% | 5.7 | 5.0
COc1ccc(CN2C(=O)CN(C3CCCCCC3)C(=O)C2c2ccc(F)cc2)cc1 (configuration not stated) | 0.2 | 0.9 | 8.0 | -0.9% | -12.0 | -3.5
CCn1c(SCc2ccc(Cl)cc2Cl)nc2nc3c(cc2c1=O)CCCC3 | -0.1 | 1.5 | -43.1* | -4.5% | -4.9 | 1.4
